# Screens from PubChem BioAssay.
# BRCA1 expr up – increases BRCA1 expression; 380,000 tested, 1.1% active; Potency, µM (titrated, usually from 46.1 µM), without a hit: top-dose activation, actives largely listed as activators; MCF7-BRCA1-FFLuc reporter, luminescence, 48 h; response scale: scaled: vehicle 0%, 10 µM genistein 100%; further: nearly all actives have a fitted effect of over 80% in size
#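 Luminescence from a BRCA1-driven firefly luciferase in MCF7 cells was read after 48 h compound exposure at 37 C. Data normalized against DMSO and a 10microM genistein activation control, then curve-fitted across the titration.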
# HEK293 tox – cytotoxic in the GLP-1 receptor inverse agonist counter-screen; HEK293 cAMP-luciferase reporter cells, luminescence, 24 h; Potency, µM (highest dose often 38.3 µM), for inactives: at the top dose activity change, negative = inhibition, actives largely listed as inhibitors; 410,000 tested, 0.13% active; AID 624418;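 further: loss of luciferase light is scored as toxicity; on the % scale 0 is the no-effect control and ±100 the full control effect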
#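 MLSMR compounds, 24 hr on cells at 37 deg C/5% CO2; luminescence after luciferase reagent (12 min RT). Inhibition counted as the undesired cytotoxic outcome.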
# GLP1R inv ag – GLP-1 receptor (human) inverse agonism. Potency, µM (titrated, usually from 38.3 µM), without a hit: top-dose activity change, negative = inhibition, usual class: inhibitors. HEK293 GLP-1R CRE-luciferase, luminescence, 24 h; GLP-1R form is constitutively active. 410,000 tested, 1.6% active. AID 624417. P43220; further: on the % scale 0 is the no-effect control and ±100 the full control effect; nearly all actives have a fitted effect of over 55% in size
# Target sequence (P43220 whole entry, looked up): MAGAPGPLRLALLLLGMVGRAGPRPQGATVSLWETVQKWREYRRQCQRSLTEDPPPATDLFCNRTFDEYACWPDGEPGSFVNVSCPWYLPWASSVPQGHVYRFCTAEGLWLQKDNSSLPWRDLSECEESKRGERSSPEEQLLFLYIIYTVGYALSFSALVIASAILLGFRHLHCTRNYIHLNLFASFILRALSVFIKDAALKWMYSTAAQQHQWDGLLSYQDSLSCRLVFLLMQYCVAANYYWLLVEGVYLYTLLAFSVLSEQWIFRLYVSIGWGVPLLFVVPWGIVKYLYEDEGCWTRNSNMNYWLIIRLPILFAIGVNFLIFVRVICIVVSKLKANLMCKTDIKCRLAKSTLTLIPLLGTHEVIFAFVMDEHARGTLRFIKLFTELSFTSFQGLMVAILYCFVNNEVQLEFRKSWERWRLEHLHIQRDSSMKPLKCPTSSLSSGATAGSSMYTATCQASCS
#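 Seeding at 200 cells/uL, 12 h culture, 24 hr compound treatment, then luciferase reagent and a luminescence read; cells are HEK293 stably expressing a constitutively active GLP-1R plus cAMP-responsive luciferase.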
# Mito fusion act – blocks mitochondrial division or promotes mitochondrial fusion; AID 485298; S. cerevisiae fusion-defective mutant growth rescue, CellTiterGlo 48 h; Potency, µM (series often up to 46.1 µM), inactives show top-dose growth rescue (activation), usual class: activators; 320,000 tested, 0.23% active; further: % of control where 0% means no effect; nearly all actives have a fitted effect of over 45% in size
#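 S. cerevisiae fusion-defective temperature-sensitive mutants (e.g. fzo1-1, mgm1-5) grown 48 h at 37C in YPEG (ethanol/glycerol non-fermentable) medium with 23 nl compound per well; growth rescue read as CellTiterGlo luminescence.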
# GLP1R ag – activates the human GLP-1 receptor | P43220 | HEK293 GLP-1R CRE-luciferase, luminescence, 4-6 h; cells express a hypersensitive GLP-1R form | Potency, µM (series often up to 45.6 µM), for inactives: top-dose activation, usual class: activators | 380,000 tested, 0.007% active | AID 624172; further: % of control where 0% means no effect
# Starred values were filed as active, the others as inactive; i = inactive; ? = inconclusive; . = not tested or not shown. Shown are actives, neighbours in structure and some others; about 2.8% of the full set was active somewhere. The call rests on the fitted dose curve; in most records, active means well fitted curve in the direction sought with a large enough effect; inconclusive means small, poorly fitted or top-dose-only effect, or another doubt; inactive means no such curve, though single readings can be large; an effect the other way counts as inactive or inconclusive. Potency means the concentration at half of the fitted maximal effect.
SMILES,BRCA1 expr up,HEK293 tox,GLP1R inv ag,Mito fusion act,GLP1R ag
O=C(CCCN1C(=O)/C(=C\c2ccccc2)SC1=S)N1CCOCC1,-80.9%,?,?,.,-11.3%
COc1ccc(CN2Cc3cnnn3-c3ccccc3C2C#N)cc1 (stereo unspecified),-81.7%,?,2.82µM*,.,-13.0%
COC(=O)C1=C(c2cc3ccccc3s2)C[C@@H]2CC[C@H]1N2C(=O)NCc1ccc(C(F)(F)F)cc1,-53.0%,-2.8%,3.98µM*,.,-4.6%
Nc1c(C(=O)Nc2ccc(F)c(Cl)c2)sc2nc3c(cc12)N1CCC3CC1,?,46.5%,?,.,-10.3%
COC(=O)[C@@H]1[C@@H](C(=O)OC)C2(c3ccccc3-c3ccccc32)N(c2ccc(Cl)cc2)N1C#N,-86.9%,-11.2%,3.98µM*,19.6%,-16.2%
COc1ccc(-c2nn(CCC#N)cc2C(=O)NCc2ccccc2)cc1[N+](=O)[O-],-2.1%,7.3%,37.1%,0.4%,16.5%
CN(CC1COc2ccccc2O1)c1nc(-c2cccnc2)nc2ccccc12 (stereo unspecified),-72.2%,?,?,7.7%,?
COc1ccc(NC(=O)N2CCC3(CC2)OCCO3)cc1OC,8.7%,-3.5%,6.6%,0.5%,2.2%
Cn1nc(C(C)(C)C)cc1C(=O)N1CCCCC1c1cc(C(=O)Nc2ccc(F)c(Cl)c2)no1 (stereo unspecified),-53.6%,1.2%,10µM*,.,-7.1%
NC(=S)NN=C(c1ccc(Br)cc1)C1CC1,-27.5%,2.51µM*,3.98µM*,.,-9.0%
COc1ccc2c(c1)-c1c(ssc1=S)C(C)(C)N2S(=O)(=O)c1ccc(C)cc1,-92.0%,?,2.82µM*,24.9%,-0.5%
COc1ccc(-n2c(/C=C3\C(=O)Nc4ccccc43)nc3ccccc3c2=O)cc1,-12.5%,-1.4%,-9.4%,-1.5%,6.7%
N=C(N)SCc1ccc(Cl)cc1Cl,-56.6%,?,7.08µM*,1.7%,-8.3%
COP(=O)(OC)c1nc(-c2cccc3ccccc23)oc1N1CCOCC1,-26.1%,14.8%,44.3%,-2.2%,21.0%
COC(=O)C1=C(c2cccc(C#N)c2)C[C@@H]2CC[C@H]1N2C(=O)NCc1cc(C)oc1C(F)(F)F,0.0%,29.4%,0.8%,2.4%,4.5%
CCOCCCNC(=O)C1c2cc(OC)c(OC)cc2C(=O)N2CCCCC12 (stereo unspecified),-6.3%,?,-6.2%,0.3%,-4.0%
CCOP(=O)(Nc1ccc2c(c1)C(=NNC(N)=S)c1ccccc1-2)OCC,-71.2%,12.6µM*,?,.,-2.1%
COc1ccc2[nH]c(C)c(CCNCc3cc(OC)c(OC)c(OC)c3)c2c1,-6.1%,-1.6%,?,1.7%,-0.6%
Cc1ccc(-c2csc(-c3c[nH]c4ccccc34)n2)c(C)c1,-60.8%,?,10µM*,-5.3%,-19.9%
Cc1ccc(CN2CCSc3ccc(C(=O)N4CCC5(CC4)OCCO5)cc32)cc1,-16.7%,-15.0%,?,32.2%,?
CC(O)(c1ccncc1)c1nc(-c2cccc(C(F)(F)F)c2)cs1 (stereo unspecified),-28.1%,-2.7%,?,.,0.0%
C[C@]12CC[C@H]3[C@@H](CC[C@]4(O)C[C@@H](O)CC[C@]34C=O)[C@@]1(O)CC[C@@H]2C1=CC(=O)OC1,-68.2%,?,1µM*,-3.2%,-9.8%
Cc1ccc(CN2CCCN(Cc3ccccc3C)S2(=O)=O)cc1,-20.8%,1.9%,?,9.0%,5.2%
COc1ccc(C(O)c2cc(OC)ccc2OP(=O)(N(C)C)N(C)C)cc1 (stereo unspecified),-11.7%,-8.5%,4.5%,0.8%,-1.5%
COc1ccccc1-n1c(-c2ccccc2Br)nc2ccccc2c1=O,-12.8%,-18.1%,?,-15.6%,15.5%
SMILES,BRCA1 expr up,HEK293 tox,GLP1R inv ag,Mito fusion act,GLP1R ag
CN(C(=O)CNC(=O)OCc1ccccc1)c1ccc(Br)cc1C(=O)c1ccccc1Cl,-38.3%,?,2.82µM*,12.6µM*,-3.8%
CNCCc1c[nH]c2ccc(O)cc12,13.8%,0.8%,0.7%,-0.5%,9.0%
CCCCn1c(O)c(C=NC2CC3CCC2(C)C3(C)C)c(=O)[nH]c1=O (stereo unspecified),3.2%,-16.5%,5.62µM*,-1.1%,4.2%
COC(=O)C1=C(c2ccc(OCc3ccccc3)cc2)C[C@@H]2CC[C@H]1N2C(=O)NCc1ccc(OC)c(OC)c1,-57.7%,4.8%,0.4%,22.5%,20.4%
Cc1ccc(NC(=O)c2ncn(CC(=O)NCc3ccc4c(c3)OCO4)n2)cc1C,11.2µM*,0.8%,17.1%,.,-2.8%
CC(CN1CCNCC1)(NS(=O)(=O)c1ccccc1)c1ccccc1 (stereo unspecified),-61.0%,?,3.55µM*,-1.5%,-5.7%
CCOC(=O)c1sc(=NC(=O)c2ccc(C)c(C)c2)n(C)c1C,3.16µM*,18.6%,19.9%,0.1%,4.5%
N#CC1c2ccccc2-n2nncc2CN1Cc1cc(Cl)cc(Cl)c1 (stereo unspecified),-81.8%,?,1.26µM*,.,-13.0%
Cn1cc(SCC(=O)Nc2nc3ccccc3s2)c2ccccc21,-27.9%,?,10µM*,28.0%,-13.9%
C#C[C@]1(O)CCC2C3CC=C4C[C@H](O)CC[C@]4(C)C3CC[C@@]21C (stereo partly specified),-29.9%,1.3%,15.2%,.,2.0%
O=c1[nH]c(=O)n(Cc2ccc(F)cc2)c(O)c1C=NCCCO,6.3%,7.5%,10.8%,0.6%,-3.9%
Cn1c(O)c(C(=O)c2ccccc2Cl)c(=O)n(C)c1=O,-13.1%,-4.1%,-8.0%,-2.6%,-3.2%
COC(=O)C1=C(c2ccc(OC(F)(F)F)cc2)C[C@@H]2CC[C@H]1N2C(=O)NCCO,-0.6%,1.1%,-3.2%,-4.4%,12.8%
CC1([N+](=O)[O-])COP(=O)(NCc2cccnc2)OC1 (stereo unspecified),6.3%,-1.0%,18.3%,.,1.6%
COc1ccc(C(CC(=O)Nc2ccccn2)N2Cc3ccccc3C2=O)cc1 (stereo unspecified),7.4%,-9.0%,62.8%,0.0%,15.6%
O=C1CCCCC1CN1CCCCC1 (stereo unspecified),.,.,.,.,3.0%
O=c1[nH]c(=O)n(Cc2ccc(F)cc2)c(O)c1/C=N/Nc1ccccc1,-34.0%,0.0%,4.47µM*,-3.5%,0.1%
Clc1ccc(C(Cl)(Cl)Cl)c(Cl)c1,5.7%,-0.1%,4.6%,-9.3%,3.5%
CCCCN(Cc1ccccc1)C1CCN(CCc2ccccc2)CC1,0.0%,-2.1%,10µM*,13.9%,0.9%
COc1ccccc1N1CCN(C(=O)c2sc3nc(C)nc(N4CCN(c5ccccn5)CC4)c3c2C)CC1,-77.8%,?,5.01µM*,28.2µM*,-0.4%
Cc1ccccc1NC(=O)CCl,-7.9%,-11.0%,6.9%,-2.7%,1.1%
CCN(CC)CCNC(=O)c1nn(-c2ccc(Cl)cc2)c2c1CCc1cc(OC)ccc1-2,-87.5%,?,4.47µM*,.,-1.4%
COC(=O)C1=C(c2ccc(-c3ccccc3)c(F)c2)C[C@@H]2CC[C@H]1N2C(=O)NCc1cc(C)oc1C(F)(F)F,-46.4%,4.3%,3.55µM*,-3.3%,-7.4%
